Bioassay records deposited in PubChem BioAssay by National Center for Advancing Translational Sciences (NCATS).
POLK inh: inhibitors of human DNA polymerase kappa | purified Pol kappa, fluorescent DNA synthesis assay, 10 min | Q9UBT6 | AID 588579 | Potency, µM (series often up to 107 µM), for inactives: at the highest dose activity, negative = inhibition, most hits filed as inhibitors | 400,000 compounds, 0.53% hits; also: % is scaled to controls: 0 for no effect and ±100 for the full control effect
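Kinetic fluorescence screen: compound preincubated 15 min RT with 10 nM enzyme; 50 nM substrate (final) initiates; reads at 0/10 min.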
Pol eta inh: inhibitors of human DNA polymerase eta; Potency, µM (highest dose often 114 µM), for inactives: at the highest dose activity change, negative = inhibition, hits mostly inhibitors; recombinant Pol eta, fluorescent DNA replication assay; 390,000 compounds, 1.2% hits; also: % is scaled to controls: 0 for no effect and ±100 for the full control effect
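Pol eta at 10 nM preincubated with compounds 15 min at room temperature; reaction started with fluorescent substrate (50 nM final) and read kinetically at 0 and 10 min.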
POLB inh: DNA polymerase beta (human) inhibition. P06746. Pol beta primer extension/strand displacement, fluorescence kinetic. Potency, µM (titrated, usually from 114 µM), for inactives: at the highest dose activity change, negative = inhibition, actives largely listed as inhibitors. 340,000 compounds, 1.3% hits. AID 485314; also: % is scaled to controls: 0 for no effect and ±100 for the full control effect
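Kinetic readout of DNA synthesis with strand displacement by Pol beta. Compound and 10 nM enzyme sit 15 min at room temperature; 50 nM substrate starts the reaction, read immediately and at 10 min.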
FEN1 inh: blocks human flap endonuclease 1; P39748; Recombinant FEN1 flap cleavage, fluorescence, 15 min; Potency, µM (titrated, usually from 114 µM), inactives show at the highest dose activity change, negative = inhibition, usual class: inhibitors; 390,000 compounds, 0.35% hits; AID 588795; also: % is scaled to controls: 0 for no effect and ±100 for the full control effect; nearly all actives have a fitted effect of over 65% in size
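Reaction started by adding substrate (50 nM final) to 10 nM enzyme after 15 min room-temperature compound preincubation. Reads at 0 and 15 min, with data normalized and fitted to a four-parameter Hill equation.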
Pol iota inh: blocks human DNA polymerase iota activity. Pol iota fluorescent replication assay, 10 min. Q9UNA4. Potency, µM (doses to about 115 µM), for inactives: at the highest dose activity, negative = inhibition, most hits filed as inhibitors. 390,000 compounds, 1% hits
Target sequence (Q9UNA4 whole entry, looked up): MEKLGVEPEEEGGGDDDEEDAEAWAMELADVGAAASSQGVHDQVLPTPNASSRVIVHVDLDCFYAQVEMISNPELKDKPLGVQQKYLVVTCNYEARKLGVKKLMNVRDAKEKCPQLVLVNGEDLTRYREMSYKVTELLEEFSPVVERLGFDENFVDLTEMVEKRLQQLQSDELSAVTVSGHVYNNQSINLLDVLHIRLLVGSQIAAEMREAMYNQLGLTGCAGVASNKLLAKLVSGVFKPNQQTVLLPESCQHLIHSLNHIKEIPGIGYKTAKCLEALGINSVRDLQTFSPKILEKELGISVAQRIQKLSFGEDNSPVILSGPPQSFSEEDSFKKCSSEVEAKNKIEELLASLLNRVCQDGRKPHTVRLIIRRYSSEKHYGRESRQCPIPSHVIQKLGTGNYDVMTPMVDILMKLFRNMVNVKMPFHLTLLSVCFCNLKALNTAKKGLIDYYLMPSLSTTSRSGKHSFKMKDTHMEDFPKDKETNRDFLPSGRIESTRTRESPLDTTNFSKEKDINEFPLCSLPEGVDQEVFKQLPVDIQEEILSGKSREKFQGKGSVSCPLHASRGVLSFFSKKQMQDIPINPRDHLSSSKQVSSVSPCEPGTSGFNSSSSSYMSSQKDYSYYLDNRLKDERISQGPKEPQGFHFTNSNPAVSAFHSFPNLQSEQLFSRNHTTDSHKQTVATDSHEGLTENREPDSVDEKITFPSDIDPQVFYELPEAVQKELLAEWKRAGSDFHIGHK
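Fluorescent replication assay read twice, at 0 min and 10 min after adding 50 nM (final) substrate. Enzyme (10 nM) and compounds were first incubated 15 min at room temperature; enzyme-free buffer wells were negative controls.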
WRN helicase inh: blocks human WRN helicase | AID 651768 | Q14191 | WRN helicase unwinding, fluorescent forked duplex, kinetic | Potency, µM (titrated, usually from 114 µM), for inactives: top-dose activity change, negative = inhibition, actives largely listed as inhibitors | 360,000 compounds, 0.46% hits; also: % is scaled to controls: 0 for no effect and ±100 for the full control effect; nearly all actives have a fitted effect of over 55% in size
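Kinetic red-fluorescence monitoring (525/598 nm) tracks WRN helicase activity after 100 nM fluorophore-quencher forked duplex and 2 mM ATP are added to 20 nM enzyme pretreated 15 min at room temperature with compound.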
Numbers without * were called inactive; ? = inconclusive; . = no result given; [ ] = remark or other dose. A selection: hits, their analogues and other compounds. The true share with any hit is near 2.4%. Calls follow the shape of the dose curve; as a rule, active = well fitted curve in the direction sought with a large enough effect; inconclusive = small, poorly fitted or top-dose-only effect, or another doubt; inactive = no such curve, though single readings can be large; an effect the other way counts as inactive or inconclusive. Potency is read from the fitted curve at half-maximal effect.

SMILES	POLK inh	Pol eta inh	POLB inh	FEN1 inh	Pol iota inh	WRN helicase inh
Cc1cccc(OCCn2c(SCC(=O)O)nc3ccccc32)c1	-15%[60.1 µM]	5%	6%	16%	?	.
CCCN(Cc1cccs1)C(=O)Nc1cc(C)ccc1OC	-6%	-15%	-16%	-2%	8%	.
CC(C)CC[n+]1ccn(-c2nc3ccccc3nc2[N-]S(=O)(=O)c2ccccc2)c1	-11%	-12%	79µM*	-2%	22%	0%
CC(=O)c1ccc(N2CCN(C(=O)COc3ccc4c(c3)CCC4)CC2)cc1	?	56µM*	10µM*	-18%	79µM*	-18%
O=c1c(O)c(-c2ccc(O)cc2)oc2cc(O)ccc12	-11%[19.4 µM]	.	.	.	.	.
O=C1C=CC2(O[C@H](c3ccccc3)[C@@H](c3ccccc3)O2)[C@H](Sc2ccccc2O)C1	-3%	?	.	-2%	22µM*	11µM*
Cc1noc(/C=C/c2ccccc2F)c1S(=O)(=O)N1CCC(C(=O)N2CCOc3ccccc32)CC1	-11%[60.1 µM]	-15%	1%	-2%	167%	.
O=C(Nc1ccccc1)c1nc[nH]c1C(=O)NCCCNC(=O)c1[nH]cnc1C(=O)Nc1ccccc1	0%	-13%	.	-16%	-8%	0%
NC(=O)C1Cc2ccccc2CN1S(=O)(=O)c1cccs1 (configuration not stated)	6%	-16%	4%	-7%	35%	2%
O=C1c2ccccc2C(=O)N1/N=C/c1ccc(O)c(O)c1O	1.4µM*	1.6µM*	?	11µM*	?	8.9µM*
COc1cccc(CNCCO)c1OCc1ccc(Cl)cc1	-23%	-19%	9%	5%	-5%	3%
O=C(CSc1ncc(CO)n1Cc1ccccc1)Nc1ccc(C(F)(F)F)cc1	-9%[60.1 µM]	-21%	-22%	-10%	-6%	.
Cc1cccc(NC(=O)CCc2nc3sc4c(c3c(=O)[nH]2)CCCC4)c1	0%	?	.	0%	17%	-2%
Cc1cc(-c2csc(NC(=O)c3ccc(=O)n(C)n3)n2)c(C)n1CC1CCCO1 (configuration not stated)	?	?	-27%	3%	11µM*	-29%
COc1ccc(NC(=O)CSc2nc(O)cc(=O)n2-c2ccccc2)cc1	-22%	-9%	?	-10%	79µM*	3%[11.6 µM]
O=C(NCc1ccc2c(c1)OCO2)c1ccc(Br)cc1	-5%	-5%	50%	-20%	-7%	6%
O=C(O)c1ccccc1-c1ccc(/C=C2\SC(=O)N(c3ccccc3)C2=O)o1	-24%	?	?	-14%	?	-6%[11.6 µM]
O=C(N/N=C/C=C\c1ccco1)c1cccs1	?	?	22µM*	-18%	25µM*	-5%[11.6 µM]
COc1cc(C=O)cc(OC)c1[N+](=O)[O-]	-4%	.	.	11%	11%	.
CC1=C(C(=O)Nc2cccnc2)C(c2ccc(F)cc2)n2nc(SCc3ccccc3)nc2N1 (configuration not stated)	-7%	-11%	-11%	-3%	12%	.
CCOc1ccc(/C=C/C2=Cc3c(sc(NC(=O)CSc4n[nH]c(N)n4)c3C#N)C(C)(C)C2)cc1	-23%	-7%	-1%	-8%	?	45µM*
O=S(=O)(Nc1ccc(N=Nc2ccc(O)c3ccccc23)cc1)c1ccccc1	-14%	?	4%	-1%	25%	-20%
CCCCC(=O)OCc1cc(=O)n2nc(C3CCCCC3)sc2n1	0%	-7%	4%	15%	10%	.
COc1ccccc1C1(O)CC2CCC(C1)N2S(=O)(=O)c1ccc(C(C)=O)cc1 (configuration not stated)	-12%[60.1 µM]	-15%	1%	-2%	100µM*	-4%[57.1 µM]
Cc1cc(C)c(NC(=O)CS(=O)CC(=O)Nc2ccc(N3CCOCC3)cc2)c(C)c1 (configuration not stated)	-14%	-17%	11%	0%	13%	-4%
SMILES	POLK inh	Pol eta inh	POLB inh	FEN1 inh	Pol iota inh	WRN helicase inh
Cc1ccc2c(c1C)-c1c(ccc(C)c1C)C(=O)C2=O	-6%	22µM*	.	?	25µM*	-26%
CC(=O)N1CCc2cc(S(=O)(=O)CCC(=O)NCc3ccc4c(c3)OCO4)ccc21	-11%	?	45µM*	-1%	-12%	-2%
CC1(C)CC(=O)C(N=Nc2cc(S(=O)(=O)N3CCOCC3)ccc2Cl)=C(O)C1	2%	-18%	22µM*	16%	3%	-5%
Cc1ccc(C)c(SCC(=O)OC/C(O)=C(\C#N)c2nc3ccccc3[nH]2)c1	-28%	45µM*	?	-8%	?	-18%[57.1 µM]
CCN(CC)c1ccc(C=C2C(=O)OC3(CCCC3)OC2=O)cc1	-9%	1%	-1%	-10%	-4%	50µM*
Cc1sc2ccccc2[n+]1CCCC[n+]1c(C)sc2ccccc21	3%	.	.	4%	-6%	.
COCCNC(=O)Cn1nc(C)c2c(C)n(-c3ccc(C)cc3)nc2c1=O	0%	-18%	6%	33%	22%	.
COC(=O)c1ccccc1NC1=C/C(=N\S(=O)(=O)c2cccs2)c2ccccc2C1=O	-15%	-13%	-26%	1%	1.4µM*	-25%
CCOC(=O)c1cc(=O)n2[nH]c(-c3ccc(C)cc3)cc2n1	-18%	-12%	-10%	-5%	-2%	6%
O=C1c2ccccc2-c2cc([N+](=O)[O-])c([N+](=O)[O-])cc21	0%	.	.	?	2.2µM*	.
COc1ccc(CNC(=O)CSc2ncc3c(n2)-c2cc(Cl)ccc2N(C)S3(=O)=O)cc1	5%	2%	11%	8%	12%	.
CCN(CC)c1ccc(C(=C2C=CC(=[N+](CC)Cc3cccc(S(=O)(=O)[O-])c3)C=C2)c2ccc(N(CC)Cc3cccc(S(=O)(=O)O)c3)cc2)cc1	4.2µM*	.	.	.	.	.
